A short description of test [1]: qHTS for Inhibitors of Plasmodium falciparum (DD2) proliferation (AID 504314).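 Also: parasite DNA measured by SYBR Green fluorescence after red cell lysis; plate controls were DMSO vehicle for no effect and artemisinin wells for full effect.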 In a few lines:
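SYBR Green growth assay: 72 h compound exposure of infected red cells (2.5% hematocrit, 0.3% parasitemia), then lysis and overnight dye staining, fluorescence 485/535 nm. Values scaled between DMSO and 0.29 uM artemisinin controls.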

Test [2] can be described thus: qHTS for Inhibitors of Plasmodium falciparum (GB4) proliferation (AID 504315). Also: nearly all actives have a fitted effect of over 50% in size. Also: potency is read from the fitted curve at half-maximal effect. An outline of the steps:
(§1)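 Parasite growth measured as SYBR Green DNA fluorescence (ex 485, em 535 nm) after overnight lysis following 72 h culture at 37 °C, 0.3% parasitemia, 2.5% hematocrit. Values normalized against DMSO and 0.29 uM artemisinin controls, with plate-stack correction.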
Background: qHTS replaces the single test concentration by a dilution series.

Test [3] in a line: qHTS for Inhibitors of Plasmodium falciparum (7G8) proliferation (AID 504316). Also: nearly all actives have a fitted effect of over 65% in size. Also: potency is read from the fitted curve at half-maximal effect. In a few lines: as §1
Test [4] in a line: qHTS for Inhibitors of Plasmodium falciparum (HB3) proliferation (AID 504318).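 Also: 0% = DMSO vehicle and -100% = artemisinin control; nearly all actives have a fitted effect of over 60% in size.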 An outline of the steps:
as §1

A short description of test [5]: qHTS for Inhibitors of Plasmodium falciparum (CP250) proliferation (AID 504320).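 Also: plate controls were DMSO vehicle for no effect and 0.29 µM artemisinin control for full effect.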 In a few lines: as §1
In test [6] the target is Atrial natriuretic peptide receptor 1 (Homo sapiens) (UniProt P16066). Nature of the test: Natriuretic polypeptide receptor (hNpr1) antagonism - Pilot CMLD screen (AID 1347052; calls by dose curve;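 also: HEK293 cells with hNpr1 stimulated by hNppA peptide at 0.1 nM; cGMP level read as GloSensor luciferase luminescence after agonist stimulation; series mostly up to about 9.2 µM; % is scaled to controls: 0 for no effect and ±100 for the full control effect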).

Each structure is given as a SMILES string. “And” between values parts separate entries of the source, which are not always exact repeats. Identical values can stand only once. Results filed as inconclusive are left out. A number with no mark means an inactive call. The source made the active and inactive calls. Unless noted, calls follow the shape of the dose curve; as a rule, active = well fitted curve in the direction sought with a large enough effect; inconclusive = small, poorly fitted or top-dose-only effect, or another doubt; inactive = no such curve, though single readings can be large; an effect the other way counts as inactive or inconclusive.

Chain of Atrial natriuretic peptide receptor 1 (Homo sapiens) (P16066 whole entry, looked up): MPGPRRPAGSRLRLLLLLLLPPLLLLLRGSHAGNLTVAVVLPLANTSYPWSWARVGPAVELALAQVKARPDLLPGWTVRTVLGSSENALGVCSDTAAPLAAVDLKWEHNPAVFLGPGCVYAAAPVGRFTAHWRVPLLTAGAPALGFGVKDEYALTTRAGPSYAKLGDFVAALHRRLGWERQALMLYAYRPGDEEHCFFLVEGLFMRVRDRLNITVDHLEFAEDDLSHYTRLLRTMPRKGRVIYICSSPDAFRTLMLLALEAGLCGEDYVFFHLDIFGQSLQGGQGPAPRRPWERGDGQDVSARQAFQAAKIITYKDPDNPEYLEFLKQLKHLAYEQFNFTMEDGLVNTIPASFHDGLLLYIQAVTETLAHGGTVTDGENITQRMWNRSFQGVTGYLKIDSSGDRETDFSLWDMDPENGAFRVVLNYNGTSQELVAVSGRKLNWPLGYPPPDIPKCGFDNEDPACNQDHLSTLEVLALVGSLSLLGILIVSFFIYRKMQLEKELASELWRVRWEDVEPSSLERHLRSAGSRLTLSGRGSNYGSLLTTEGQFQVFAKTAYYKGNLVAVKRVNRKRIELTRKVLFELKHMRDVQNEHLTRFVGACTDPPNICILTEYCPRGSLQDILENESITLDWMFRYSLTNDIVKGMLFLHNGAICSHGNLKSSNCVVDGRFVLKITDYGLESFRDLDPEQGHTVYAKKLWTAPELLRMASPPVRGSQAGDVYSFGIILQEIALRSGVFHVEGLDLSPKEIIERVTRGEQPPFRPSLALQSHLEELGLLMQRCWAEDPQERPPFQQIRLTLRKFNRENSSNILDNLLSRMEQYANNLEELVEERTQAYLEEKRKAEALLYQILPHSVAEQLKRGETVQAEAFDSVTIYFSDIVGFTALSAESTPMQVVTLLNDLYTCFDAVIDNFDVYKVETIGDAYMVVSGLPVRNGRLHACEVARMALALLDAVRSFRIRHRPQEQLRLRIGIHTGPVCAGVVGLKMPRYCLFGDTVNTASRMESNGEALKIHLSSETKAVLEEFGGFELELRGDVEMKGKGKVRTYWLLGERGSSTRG

As for `Cc1ccc(C(O)C2=CCCC2=O)cc1` (centres undefined), the Potency result in test [1], in test [2], in test [3], in test [4], in test [5] and in test [6] was “inactive” each time.
As to `COc1ccc(-c2nc(-c3ccccc3)oc2NC(C)c2ccccc2)cc1` (centres undefined), the Potency result in test [1], in test [2], in test [3], in test [4], in test [5] and in test [6] was “inactive” in each case.
For the compound `C=CCCC1(CCC)C(=O)C(=C(O)c2ccccc2)C(=O)C(CCC)=C1OC` (centres undefined), the Potency entry in test [1], in test [2], in test [3], in test [4], in test [5] and in test [6] was “inactive” in each case.
Regarding `COC(=O)CCCC1=CC2=C(c3ccccc3)C(=O)C(C)(OC(=O)C3CCCC3)C(=O)C2=CN1Cc1ccco1` (centres undefined), the Potency entry in test [1], in test [2], in test [3], in test [4], in test [5] and in test [6] was “inactive” in each case.
For the compound `COC(=O)N[C@@H](C=Cc1ccco1)[C@]1(C(=O)OC)CCCC1=O`, the Potency result in test [1], in test [2], in test [3], in test [4], in test [5] and in test [6] was “inactive” throughout.
On to `CCN1C(=NCCc2ccc(Br)cc2)NC(c2ccccc2)C(C(=O)OC)=C1C` (centres undefined), for which the Potency result in test [1], in test [2], in test [3], in test [4], in test [5] and in test [6] was “inactive” throughout.
As for `COC(=O)CC=C[C@H](C)[C@@H](OCc1ccccc1Br)C(C)C`, the Potency result in test [1], in test [2], in test [3], in test [4], in test [5] and in test [6] was “inactive” in each case.
Take `Cc1ccc(C#C[C@@H]2C=C[C@H](Oc3ccc4c(c3)OCO4)[C@@H](CO)O2)c(C)c1`: the Potency result in test [1], in test [2], in test [3], in test [4], in test [5] and in test [6] was “inactive” each time.
Take `COC(=O)CCCC1=CC2=C(c3ccccc3)C(=O)C(C)(OC(=O)C3CCCC3)C(=O)C2=CN1c1ccccc1` (centres undefined): the Potency entry in test [1], in test [2], in test [3], in test [4], in test [5] and in test [6] was “inactive” each time.
As to `CC(C)Nc1oc(-c2ccccc2)nc1-c1ccc(C(F)(F)F)cc1`, the Potency result in test [1], in test [2], in test [3], in test [4], in test [5] and in test [6] was “inactive” in each case.
As for `COc1ccc(COC(=O)NN=C2C[C@@H](O)[C@@H](O)[C@@H]3[C@H]4C(=O)N(C5CCCCC5)C(=O)[C@@H]4CC[C@H]23)cc1`, the Potency entry in test [1], in test [2], in test [3], in test [4], in test [5] and in test [6] was “inactive” throughout.
For `CN1c2ccccc2[C@@]2(O)C(=O)[C@@]1(C)[C@@H]1C=CCC[C@H]12`, the Potency result in test [1], in test [2], in test [3], in test [4], in test [5] and in test [6] was “inactive” in each case.
As to `COC(=O)C1=C(C)N(CC#C[Si](C)(C)C)C(=O)N(C(C)=O)C1c1ccccc1` (centres undefined), the Potency result in test [1], in test [2], in test [3], in test [4], in test [5] and in test [6] was “inactive” in each case.
Regarding `CCCCc1cc2c(cn1)=C(OC(=O)C1CCCC1)C(C)(OC(=O)CC)C(=O)C=2` (centres undefined), the activity, negative = inhibition in test [1] was 0.367% [at 1.12 µM]. Further, the Potency is 1900 nM (active) in test [2]; 1.51 µM (active) and 1.69 µM (active) in test [3]. In addition, the Potency result in test [4], in test [5] and in test [6] was “inactive” each time.

The values are drawn from PubChem BioAssay (NCATS).
